Assay [1] in a line: optical density shifts of acrAB sulA E. coli – strain DRC41, OD650, 48 h, E. coli filamentation inducer project, primary screen (AID 1152).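 Note: E. coli MC1000 strain DRC41 lacking acrAB efflux pump and sulA.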 The following applies: higher = more signal, called active from +8 up or from −8 down.
Assay [2] in a line: probe aLefty1 binding on compound microarray – biochemical, small-molecule microarray, 635/667 nm fluorescence, primary screen (AID 1153).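 Note: score merges spot fluorescence with signal-to-noise ratio from the scanned slide images.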 The following applies: higher = more signal.
Assay [3] in a line: plasmodial surface anion channel blockers, osmotic lysis – cell-based, P. falciparum Indochina, OD700, 1 h, primary screen (AID 1154). Conditions: P. falciparum Indochina infected RBC osmotic lysis, higher = more signal, called active from +8 up or from −8 down.
Assay [4] in a line: plasmodial surface anion channel blockers, osmotic lysis – cell-based, P. falciparum Indochina, OD700, 2 h, primary screen (AID 1155).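 Note: lysis reports solute entry through the parasite surface anion channel PSAC.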 Conditions: P. falciparum Indochina infected erythrocytes, higher = more signal, called active from +8 up or from −8 down.
Assay [5] can be described thus: changes in parasitized red cell lysis, either direction – P. falciparum Indochina, OD700, 3 h, PSAC antagonist project, primary screen (AID 1156). The following applies: P. falciparum-infected erythrocytes, osmotic lysis, higher = more signal, called active from +8 up or from −8 down.
A short description of assay [6]: plasmodial surface anion channel blockers, osmotic lysis – cell-based, P. falciparum Indochina, OD700, 18 h, primary screen (AID 1157). Conditions: P. falciparum Indochina infected erythrocytes, osmotic lysis OD700, 18 h; higher = more signal, called active from +8 up or from −8 down.
A short description of assay [7]: S6 kinase pathway phospho-S6 level changes – cell-based, A549, cytoblot, luminescence, serum-stimulated, primary screen (AID 1158).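 Note: serum-stimulated A549 lung adenocarcinoma cells; signal is phosphorylated S6 detected by cytoblot immunostaining with HRP secondary.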 Conditions: 5 h, higher = more signal.
Assay [8] deals with NADPH oxidase 2 (Homo sapiens) (UniProt P04839). The experiment in a line: compounds shifting NOX2 Amplex Red fluorescence – cell-based, HEK293-NOX2, PMA-stimulated, NOX inhibitor project, primary screen (AID 1159). Note: test concentration not given here. The following applies: 45 min, higher = more signal, called active from +8 up or from −8 down.
The target in assay [9] is NADPH oxidase 4 (Homo sapiens) (UniProt Q9NPH5). Description: compounds shifting NOX4 Amplex Red fluorescence – cell-based, HEK293-NOX4, tetracycline-induced, NOX inhibitor project, primary screen (AID 1160). Conditions: HEK293-NOX4, Amplex Red H2O2 fluorescence, 45 min; higher = more signal, called active from +8 up or from −8 down.
Assay [10] deals with NADPH oxidase 5 (Homo sapiens) (UniProt Q96PH1). The experiment in a line: compounds shifting NOX5 Amplex Red fluorescence – cell-based, HEK293-NOX5, NOX inhibitor project, primary screen (AID 1161). Conditions: HEK293-NOX5, ionomycin, 45 min, higher = more signal.

Calls of active or inactive are those of the source.

Sequence of NADPH oxidase 5 (Homo sapiens) (Q96PH1 whole entry, looked up): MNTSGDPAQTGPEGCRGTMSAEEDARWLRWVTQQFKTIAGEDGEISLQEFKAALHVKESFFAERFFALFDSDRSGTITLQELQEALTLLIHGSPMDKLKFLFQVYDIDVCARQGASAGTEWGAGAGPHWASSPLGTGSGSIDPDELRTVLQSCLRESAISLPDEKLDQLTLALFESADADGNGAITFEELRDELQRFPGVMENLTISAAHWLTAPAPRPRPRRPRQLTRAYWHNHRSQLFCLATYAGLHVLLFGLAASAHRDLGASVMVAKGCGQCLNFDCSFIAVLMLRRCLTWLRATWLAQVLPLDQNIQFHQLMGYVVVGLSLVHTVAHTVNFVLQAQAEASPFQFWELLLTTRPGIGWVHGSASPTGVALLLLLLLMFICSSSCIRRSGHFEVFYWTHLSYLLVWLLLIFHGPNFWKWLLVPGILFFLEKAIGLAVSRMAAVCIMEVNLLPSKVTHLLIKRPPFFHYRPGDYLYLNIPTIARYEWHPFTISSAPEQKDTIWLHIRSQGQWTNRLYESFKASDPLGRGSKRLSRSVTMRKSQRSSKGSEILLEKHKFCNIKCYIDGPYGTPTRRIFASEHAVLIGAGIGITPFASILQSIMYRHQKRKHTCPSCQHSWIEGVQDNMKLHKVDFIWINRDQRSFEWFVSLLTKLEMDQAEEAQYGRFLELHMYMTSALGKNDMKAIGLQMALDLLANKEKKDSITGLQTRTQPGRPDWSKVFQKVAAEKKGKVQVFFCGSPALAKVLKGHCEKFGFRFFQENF
Sequence of NADPH oxidase 2 (Homo sapiens) (P04839 whole entry, looked up): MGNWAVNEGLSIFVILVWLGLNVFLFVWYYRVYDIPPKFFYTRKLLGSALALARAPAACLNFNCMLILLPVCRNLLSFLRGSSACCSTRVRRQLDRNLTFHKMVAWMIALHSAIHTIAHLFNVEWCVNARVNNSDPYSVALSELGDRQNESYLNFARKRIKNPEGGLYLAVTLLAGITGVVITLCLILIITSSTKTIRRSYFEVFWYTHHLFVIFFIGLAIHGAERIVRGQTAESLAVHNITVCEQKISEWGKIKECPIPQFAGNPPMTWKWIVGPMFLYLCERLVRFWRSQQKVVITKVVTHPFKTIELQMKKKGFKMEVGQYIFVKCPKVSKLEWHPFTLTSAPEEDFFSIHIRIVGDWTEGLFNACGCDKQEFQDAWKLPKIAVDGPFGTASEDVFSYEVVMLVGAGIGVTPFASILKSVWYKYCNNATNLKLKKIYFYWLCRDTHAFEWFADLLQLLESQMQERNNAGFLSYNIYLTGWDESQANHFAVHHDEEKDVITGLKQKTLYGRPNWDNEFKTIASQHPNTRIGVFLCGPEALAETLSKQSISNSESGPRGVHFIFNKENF
Sequence of NADPH oxidase 4 (Homo sapiens) (Q9NPH5 whole entry, looked up): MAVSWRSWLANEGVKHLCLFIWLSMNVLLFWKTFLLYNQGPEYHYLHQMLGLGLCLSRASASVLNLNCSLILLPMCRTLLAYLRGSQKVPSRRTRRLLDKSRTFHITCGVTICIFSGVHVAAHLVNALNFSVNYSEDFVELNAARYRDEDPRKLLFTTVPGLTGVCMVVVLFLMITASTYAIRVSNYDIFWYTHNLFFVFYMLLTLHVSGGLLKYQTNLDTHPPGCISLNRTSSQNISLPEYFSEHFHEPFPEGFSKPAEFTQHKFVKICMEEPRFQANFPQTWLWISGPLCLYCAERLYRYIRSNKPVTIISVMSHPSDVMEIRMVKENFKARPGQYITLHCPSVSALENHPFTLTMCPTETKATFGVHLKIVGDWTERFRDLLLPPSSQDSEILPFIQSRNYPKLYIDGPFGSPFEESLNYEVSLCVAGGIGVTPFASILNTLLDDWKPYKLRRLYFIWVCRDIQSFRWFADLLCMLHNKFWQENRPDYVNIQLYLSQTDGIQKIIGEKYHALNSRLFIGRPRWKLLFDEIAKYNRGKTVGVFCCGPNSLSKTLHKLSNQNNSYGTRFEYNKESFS

With `CN1C(=O)C2C=CC(C(O)c3cc(C(F)(F)F)cc(C(F)(F)F)c3)N(NC(=O)OC(C)(C)C)C2C1=O` (stereo not given), the z-score was -1.13 (inactive) in [1]; -0.0698 (inactive) in assay [3]; 0.118 (inactive) in assay [4]; -0.548 (inactive) in [5]; 1.2 (inactive) in assay [6]; -0.636 in assay [7]. For the same molecule, the z-score is -0.694 (inactive) in assay [8], -1.47 (inactive) in assay [9] and 1.5 in assay [10]. In [2], this molecule gave a composite z-score of 0.363.

`C=C[C@@H](OC)[C@H](OC(=O)Nc1ccc(OC)cc1)c1ccc(OC)c(O)c1`: the z-score is 0.139 (inactive) in assay [1]; 2.48 (inactive) in assay [3]; 0.96 (inactive) in [4]; 0.0081 (inactive) in assay [5]; 0.45 (inactive) in assay [6]; -0.0451 in assay [7]. Further, the z-score in [8] is -2.52 (inactive); in assay [9], -1.04 (inactive); in [10], -1.2. For the same molecule, the composite z-score in assay [2] was -0.123.

Take `CCC(CC)C(O)C1C=CC2C(=O)N(c3ccccc3)C(=O)C2N1Nc1ccc([N+](=O)[O-])cc1` (stereo not given): the z-score in [1] was -0.639 (inactive); in assay [3], 6.6 (inactive); in [4], 0.997 (inactive); in [5] it was 0.136 (inactive); in assay [6], 0.507 (inactive); in [7] it was -0.469. Further, the z-score in assay [8] is -0.272 (inactive); in assay [9], -0.44 (inactive); in [10], -1.03. Also, in assay [2], the composite z-score was determined as 0.342.

Regarding `COCCCNC(=O)[C@@]1(Sc2ccc(C)cc2)CC(=O)N(Cc2ccccc2Cl)[C@@H]1c1ccc(CO)cc1I`, the z-score in [1] is -0.192 (inactive); in assay [3], 3.44 (inactive); in assay [4] it was 0.325 (inactive); in assay [5] it was -0.575 (inactive); in [6], 0.181 (inactive); in assay [7], -0.487. Moreover, the z-score in assay [8] is 1.52 (inactive); in assay [9] it was -1.12 (inactive); in assay [10], 2.08. The molecule further showed a composite z-score in [2] of 0.0004.

On to `COCCOC(=O)N1C(=O)[C@@]2(c3cc(C#CCNC(N)=O)ccc31)[C@H](c1ccc(O)cc1)N1[C@H](c3ccccc3)[C@H](c3ccccc3)OC(=O)[C@H]1[C@@H]2C(N)=O`, for which the z-score in [1] was 0.847 (inactive); in assay [3] it was 0.646 (inactive); in assay [4], 0.783 (inactive); in [5] it was -0.158 (inactive); in [6], 0.386 (inactive); in assay [7], 0.285. Moreover, the z-score is 0.37 (inactive) in [8], 0.163 (inactive) in [9] and 0.361 in [10]. For the same molecule, the composite z-score in [2] is -0.67.

`C=CCNC(=O)[C@H]1[C@@H]2C(=O)O[C@@H](c3ccccc3)[C@@H](c3ccccc3)N2[C@@H](c2ccc(O)cc2)[C@]12C(=O)N(C(=O)OCCOC)c1ccc(C#CCC(C(=O)OC)C(=O)OC)cc12`: the z-score in assay [1] is -0.275 (inactive); in assay [3] it was 5.56 (inactive); in assay [4], 1.27 (inactive); in assay [5] it was -4.17 (inactive); in assay [6], 0.516 (inactive); in [7] it was -0.016. Moreover, the z-score in assay [8] was 1.95 (inactive); in assay [9], 1.14 (inactive); in assay [10], 1.52. For the same molecule, the composite z-score in assay [2] worked out at 0.139.

For the molecule `Cc1ccc(S[C@]2(C(=O)NCc3ccccc3)CC(=O)N(Cc3cc(C(F)(F)F)cc(C(F)(F)F)c3)[C@@H]2c2ccc(CO)cc2I)cc1`, the z-score in assay [1] was 1.66 (inactive); in assay [3], 3.13 (inactive); in assay [4], 0.769 (inactive); in assay [5], -0.0654 (inactive); in [6], 0.598 (inactive); in [7] it was 0.209. The z-score in assay [8] was 1.69 (inactive); in [9], -1.24 (inactive); in [10], 1.28. Moreover, in [2], the composite z-score stood at 0.0903.

Turning to `COC(=O)C1=CC(CCCO)=CC(C)N(Cc2cccc(OC(F)(F)F)c2)C=C1C(=O)OC` (stereo not given), the z-score was -0.0692 (inactive) in assay [1]; 2.3 (inactive) in assay [3]; 0.192 (inactive) in assay [4]; 0.983 (inactive) in assay [5]; 0.5 (inactive) in assay [6]; -0.334 in [7]. Moreover, the z-score in assay [8] was 0.159 (inactive); in assay [9], -0.317 (inactive); in assay [10], 0.859. Also, the composite z-score in assay [2] was determined as 0.248.

Take `COc1ccc(C(O)C2C=CC3C(=O)N(c4ccccc4)C(=O)C3N2Nc2ccccc2F)cc1` (stereo not given): the z-score in assay [1] is -1.19 (inactive); in [3], 4.67 (inactive); in [4], 1.33 (inactive); in assay [5], 0.0183 (inactive); in [6], 0.635 (inactive); in [7] it was -0.331. Besides, the z-score in [8] was -1.34 (inactive); in assay [9], -3.63 (inactive); in assay [10], -1.7. For the same molecule, the composite z-score in [2] came to 0.167.

For `CCCCC=C[C@@H](NC(=O)c1ccccc1)c1ccccc1`, the z-score was -2.36 (inactive) in assay [1]; 0.318 (inactive) in [3]; 0.279 (inactive) in assay [4]; 0.893 (inactive) in [5]; 0.765 (inactive) in assay [6]; 0.442 in assay [7]. For the same molecule, the z-score in [8] was -0.474 (inactive); in assay [9], -2.77 (inactive); in [10] it was -2.28. Moreover, the composite z-score in assay [2] was found to be 0.0538.

Turning to `CCOC(=O)C[C@H]1[C@H](OC(=O)c2ccccc2-c2ccccc2)[C@@H](NC(=O)c2ccc3ccccc3n2)c2cc(OCCCO)ccc2N1C(=O)c1ccccc1`, the z-score in [1] was -1.04 (inactive); in [3], 1.35 (inactive); in [4], 0.496 (inactive); in [5], 0.667 (inactive); in assay [6] it was 0.305 (inactive); in [7] it was -0.35. The z-score was 0.838 (inactive) in assay [8], 1.23 (inactive) in assay [9] and 2.31 in assay [10]. The composite z-score in assay [2] was 0.0355.

In the case of `C=C(COC)C(=O)CC[C@H](OC(C)=O)c1ccc(OCCO)cc1`, the z-score in assay [1] was 1.5 (inactive); in assay [3], 4.92 (inactive); in assay [4], -1.68 (inactive); in [5], 1.91 (inactive); in assay [6] it was -1.85 (inactive); in assay [7], 0.534. For the same molecule, the values for the z-score in [8], in assay [9] and in assay [10] were -2.84 (inactive), -1.63 (inactive) and -2.22, respectively. For the same molecule, the composite z-score in assay [2] is -0.0984.

For the molecule `COC(=O)C1=CC(CCCO)=CC(c2ccc(CN3CCCC3)cc2)N(Cc2cc3c(cc2Br)OCO3)C=C1C(=O)OC` (stereo not given), the z-score in [1] is 0.235 (inactive); in assay [3] it was 0.903 (inactive); in [4] it was 0.408 (inactive); in assay [5] it was 1.23 (inactive); in assay [6] it was 0.082 (inactive); in assay [7], 0.158. The z-score in assay [8] was 1.64 (inactive); in [9], -0.638 (inactive); in assay [10] it was 0.399. The composite z-score in assay [2] came out at 0.744.

Values taken from PubChem BioAssay.
